A number with no mark means an inactive call. Activity calls are given as the source filed them. Cut-off read from the data, not from the text of the source: active = fold change mostly below about -2 (no sharp cut-off); inactive = mostly above about -1.8.
Test: modulation of TERT promoter-driven luciferase – cell-based, luciferase reporter, human, primary screen (AID 1259240)
Settings: A2780 TERT promoter luciferase reporter, 16 h; at 20 µM, fold versus average of vehicle-only wells
`CC(C)(C)NC(=O)CSc1nc(-c2ccc(F)cc2)cc(C(F)(F)F)n1` gave a fold change of -1.59. `COc1ccc(-c2cc(C(F)(F)F)nc(SCCC(=O)N3CCN4CCCC4C3)n2)cc1` (centres undefined) gave a fold change of -1.73. With `Cc1nc(SCC(=O)Nc2ccc([N+](=O)[O-])cc2)c2c(=O)n(C)c(=O)n(C)c2n1` the fold change was -1.11. In the case of `CCOC(=O)c1sc(NC(=O)c2cc(C)no2)c(C(=O)OCC)c1C`, the fold change is reported as 1.26. Compound `CSc1ccc(/C=c2\sc3nc(-c4ccco4)nn3c2=O)cc1` has a fold change of -1.12. `Cc1ccc2nc(N3CCOCC3)c3nncn3c2c1` showed a fold change of 1.35. For `Cc1cccc(CNc2nc(N)n(-c3ccccc3)n2)c1`, the fold change was 1.27. In the case of `COCCn1c(C)cc(C(=O)CSc2nnc3c(C)cc4ccccc4n23)c1C`, the fold change is reported as 1.96. For `O=C(NCC1(c2ccccc2)CCCC1)c1ccc2c(=O)n3c(nc2c1)CCCCC3`, the fold change was -1.33. Work on `O=C(COc1ccc(Cl)cc1)Nc1ccc2nc3n(c(=O)c2c1)CCCCC3` yielded a fold change of -1.27. With `CCNc1nc(NCC)nc(OCCNS(=O)(=O)c2ccccc2)n1` the fold change was -1.79. In the case of `OC(c1ccccc1)c1nn(CN2CCOCC2)c(=S)n1-c1ccccc1` (centres undefined), the fold change is reported as -3.71 (active). For `CC(C)C(NC(=O)CN1C(=O)c2ccccc2S1(=O)=O)C(C)C`, the fold change was -2.34 (active). Work on `O=C(CC1(CC2=NS(=O)(=O)c3ccccc3N2)CCCC1)NCc1ccccc1` yielded a fold change of -1.27. For `CC(C)CNC(=O)CCN1C(=O)c2ccccc2S1(=O)=O`, the fold change was -2.25 (active). For `C1=C(c2cccnc2)Nc2nc3ccccc3n2C1c1cccs1` (centres undefined), the outcome was “inactive”. Compound `COC(=O)c1c(NC(=O)Cn2nc(C)c([N+](=O)[O-])c2C)sc2c1CCCC2` has a fold change of -1.68. Compound `CCS(=O)(=O)N1N=C(c2ccc(NS(C)(=O)=O)cc2)CC1c1ccccc1` (centres undefined) has a fold change of 1.35. `Cc1oc(-c2ccccc2F)nc1CSc1nc2ccncc2[nH]1` showed a fold change of -1.15. For `COc1ccc(Cl)cc1S(=O)(=O)n1ccnc1C(C)C`, the fold change was -4.76 (active). Work on `COc1ccc(-c2c(C)oc3c(CN4CCN(C)CC4)c(O)ccc3c2=O)cc1` yielded a fold change of 1.02. Compound `O=C(Nc1cccc(C(F)(F)F)c1)Nc1ccc2snnc2c1` has a fold change of -1.55. `COC(=O)CSc1nnc2sc3ccccc3n12` showed a fold change of -1.32. `Nc1nc(SCC(=O)NCCCN2CCOCC2)nc2sc3c(c12)CCC3` showed a fold change of -1.53. With `COc1cc(NC(=O)c2onc(C)c2Cl)cc(OC)c1OC` the fold change was 1.32. `CCOC(=O)C1CCCN(c2c(N3CCN(c4ccc(F)cc4)CC3)c(=O)c2=O)C1` (centres undefined) showed a fold change of -1.2. For `CCOc1cc2c(cc1OCC)C(c1ccc(Br)cc1)CC(=O)N2` (centres undefined), the fold change was 1.18. For `Cn1c(C(=O)N2CCC(C(=O)NCCc3c[nH]c4ccccc34)CC2)cc2sccc21`, the fold change was -1.05. In the case of `O=C(NCCCN1CCCC1)C(=O)Nc1ccc2nc3n(c(=O)c2c1)CCCCC3`, the fold change is reported as 1.01. For `Clc1ccc(CNc2ncnc3nc[nH]c23)cc1`, the fold change was 2.09 (active). In the case of `CCOc1cccc2cc(S(=O)(=O)c3ccc(C(C)(C)C)cc3)c(=O)oc12`, the fold change is reported as -1.2. `c1ccc(CN2CCN(c3nnc(Cc4cccnc4)c4ccccc34)CC2)cc1` showed a fold change of 1.04. With `COC(=O)c1ccc(-c2ccc(/C=C3/NC(=O)N(c4ccccc4)C3=O)o2)cc1` the fold change was -2.59 (active). With `c1cncc(Cc2nnc(N3CCC4(CC3)OCCO4)c3ccccc23)c1` the fold change was -1.13. With `CCc1ccc2c(c1)c1n[nH]c(=S)nc1n2C` the fold change was -1.88. For `O=C(O)Cn1cc(/C=C2/C(=O)Nc3ccccc32)c2ccccc21`, the fold change was 1.41. For `O=C(CSc1nc(-c2cccs2)cc(C(F)(F)F)n1)NCc1cccnc1`, the fold change was -2.7 (active). Compound `Cc1ccc(-n2c(-c3ccco3)nc3c(cnn3-c3ccccc3C)c2=O)cc1F` has a fold change of -1.09. For `CC(C)CNC(=O)CSc1nc(-c2cccs2)cc(C(F)(F)F)n1`, the fold change was -2.24 (active).
